Screening results as filed in PubChem.
TbPYK inhibitor: T. brucei pyruvate kinase inhibition. Potency, µM (highest dose often 76.8 µM), without a hit: at the top dose activity, negative = inhibition, actives largely listed as inhibitors. TbPYK enzyme, Kinase-Glo Plus ATP luminescence, 45 min. 0.12% of 410,000 active. Q57TT1; note: potency is the fitted concentration of half-maximal effect; % is set by controls: 0 for no effect and ±100 for the full control effect; nearly all actives have a fitted effect of over 50% in size
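Luminescent Kinase-Glo Plus end-point after 45 min room-temperature reaction of T. brucei pyruvate kinase started with 130 uM ADP (final). Buffer TEA 50 mM pH 7.2 with KCl, MgCl2, BSA, Tween-20; titration-based qHTS with fitted concentration-effect curves.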
CHX counter: counter-screen for Shiga toxin inhibitors: cycloheximide protein synthesis inhibition; 12% of 300,000 active; max response, %; cell reporter, cycloheximide protein synthesis inhibition counterscreen; in the data active = max response mostly above about 13%, no sharp cut-off; inactive = mostly below about 14%; note: read at 38.3 µM for the half of the compounds with a filed dose; 0% is about no effect
FBPA Giardia inh: inhibitors of Giardia lamblia fructose-1,6-bisphosphate aldolase | A8B2U2 | purified Giardia FBPA | Potency, µM (series often up to 59.6 µM), without a hit: top-dose activity, negative = inhibition, actives largely listed as inhibitors | 0.71% of 290,000 active | AID 2451; note: potency is the fitted concentration of half-maximal effect; % is set by controls: 0 for no effect and ±100 for the full control effect; nearly all actives have a fitted effect of over 55% in size
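40 nM FBPA preincubated 10 min at RT with compound (up to 57.5 uM final), then substrate plus GAPDH/TPI/NAD/arsenate coupling and diaphorase/resazurin added. Fluorescence read after 20 min at RT, 525/598 nm.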
Shiga toxin inh: Shiga toxin inhibition; inhibition, % at 38.7 µM; 9.2% of 290,000 active; Vero cells, Shiga toxin protein synthesis inhibition reporter; AID 2315; in the data active = inhibition mostly above about 28%, no sharp cut-off; inactive = mostly below about 43%; note: 0% is about no effect
RE007 growth inh: less growth of the S. pombe RE007 Vpr strain | 0.21% of 360,000 active | Potency, µM (top dose mostly 92.2 µM), inactives show at the highest dose activity change, negative = less growth, most hits filed as inhibitors | S. pombe RE007 Vpr strain, BacTiter-Glo ATP luminescence, 24 h; active = well fitted falling curve with a large enough effect; inconclusive = small, poorly fitted or top-dose-only effect; inactive = no such curve, though single readings can be large or run the other way; note: potency is the fitted concentration of half-maximal effect; % is set by controls: 0 for no effect and ±100 for the full control effect; nearly all actives have a fitted effect of over 50% in size
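Fission yeast RE007 carrying one integrated HIV-1 vpr copy, seeded at OD 0.01 in PMG+AL medium with 23 nL pinned compound. Grown 24 h at 30 degrees; viability read by BacTiter-Glo luminescence after 5 min.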
LmPK inh: LmPK (Leishmania mexicana) enzyme inhibition. 0.37% of 290,000 active. Potency, µM (highest dose often 57.5 µM), inactives show at the top dose activity change, negative = inhibition, most hits filed as inhibitors. purified LmPK, Kinase-Glo ATP luminescence, 1 h. Q27686; note: potency is the fitted concentration of half-maximal effect; % is set by controls: 0 for no effect and ±100 for the full control effect
Target sequence (Q27686 whole entry, looked up): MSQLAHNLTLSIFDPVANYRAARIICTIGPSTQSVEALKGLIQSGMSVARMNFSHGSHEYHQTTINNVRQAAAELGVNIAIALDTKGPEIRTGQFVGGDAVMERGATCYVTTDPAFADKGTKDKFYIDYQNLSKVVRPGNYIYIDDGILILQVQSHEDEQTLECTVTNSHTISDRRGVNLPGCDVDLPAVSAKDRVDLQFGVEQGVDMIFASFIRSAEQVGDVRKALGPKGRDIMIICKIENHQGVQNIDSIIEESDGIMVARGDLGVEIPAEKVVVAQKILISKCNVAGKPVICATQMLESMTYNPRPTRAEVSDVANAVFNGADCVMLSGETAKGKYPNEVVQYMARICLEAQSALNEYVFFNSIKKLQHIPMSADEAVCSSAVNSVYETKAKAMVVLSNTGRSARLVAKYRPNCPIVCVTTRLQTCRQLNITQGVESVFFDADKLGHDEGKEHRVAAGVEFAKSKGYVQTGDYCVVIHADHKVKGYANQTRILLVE
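Kinase-Glo luminescence read after 1 h RT reaction of 0.1 nM LmPK with 0.5 mM PEP and 0.1 mM ADP. Activity scaled between uninhibited and enzyme-free controls.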
* marks the source's active call; other numbers are inactive results; u = inconclusive; x = no result given; + = active, no number; ! = not confirmed by another sample; [ ] = remark or other dose. The sample as a whole holds a higher share of hits than the screen did. Unless noted, calls come from the whole dose curve; as a rule, active = well fitted curve in the direction sought with a large enough effect; inconclusive = small, poorly fitted or top-dose-only effect, or another doubt; inactive = no such curve, though single readings can be large; an effect the other way counts as inactive or inconclusive.

SMILES	TbPYK inhibitor	CHX counter	FBPA Giardia inh	Shiga toxin inh	RE007 growth inh	LmPK inh
Cc1ccc(C2=NN3C(=O)c4ccccc4C3C2)cc1 (configuration not stated)	0%	55*	-2%	57*	-25%	0%
CCC1CCCCN1S(=O)(=O)c1ccc(NC(=O)c2nc(SC)ncc2Cl)cc1 (configuration not stated)	1%	x	x	x	x	x
O=C(/C=C/c1ccc2ccccc2n1)N1CCN(c2ccccc2)CC1	-3%	-2	-4%	13	0%	3%
COc1cccc(Nc2ncc3nc(C)c(=O)n(C)c3n2)c1	x	x	-4%	x	x	x
O=C(NC1CCCC1)C(c1cccnc1)N(C(=O)c1csnn1)c1ccc(F)cc1 (configuration not stated)	2%	3	-5%	20	-5%	13%
COc1ccc(Cl)cc1Nc1nc(N)nc(C(F)(F)F)n1	3%	2	-4%	13	-4%	0%
O=c1[nH]c(CSc2nnc(COc3ccccc3)n2-c2ccccc2)nc2ccccc12	-39%	2	-2%	-5	-15%	-4%
CCOC(=O)C1CCN(Cc2oc(CO)cc(=O)c2O)CC1	-1%	15	u	33*	1%	-10%
COc1ccc(CC(=O)NCc2ccc(Cl)cc2)cc1S(=O)(=O)N1CCOCC1	-2%	x	x	x	1%	x
COc1cccc(CS(=O)(=O)c2ccccc2)c1	x	x	0%	x	x	x
O=C(Nc1ccccc1)c1ccccc1N=Cc1cccc(O)c1	2%	1	4%	7	-15%	1%
C/C(=N/NC(=O)OC(C)(C)C)c1ccco1	-9%	29*	-2%	66*	2%	u
O=C(Cn1cnc2scc(-c3ccc(F)cc3)c2c1=O)NCC(c1ccco1)N1CCCC1 (configuration not stated)	2%	x	x	x	5%	x
Cc1ccc(N2CC(NC(=O)c3ccc(S(=O)(=O)N4CCCC4)cc3)CC2=O)cc1 (configuration not stated)	-3%	x	x	x	x	x
O=C(c1ccc2c3c(cccc13)CC2)C1CCCN(Cc2cccnc2)C1 (configuration not stated)	-5%	-1	-1%	-21	1%	-2%
COc1cccc(N2CCN(c3ncccn3)CC2)c1	0%	60*	1%	45*	-19%	-5%
CCN(C(=O)COC(=O)c1c(C)nn(-c2ccccc2)c1C)C1CCS(=O)(=O)C1 (configuration not stated)	-8%	16*	4%	43*	0%	-13%
Cc1ccccc1-n1c(CSC(=N)N)nc2ccccc2c1=O	2%	-3	-15%	7	-9%	-6%
O=C(c1ccc(Cl)cc1)N1CCc2ccccc21	-2%	33*	7%	46	-3%	-1%
O=C(CNC(=O)c1ccccc1F)NCCOc1ccccc1Cl	3%	15*	10%	+	-6%	-1%
O=[N+]([O-])c1ccccc1CSc1nc2ccccc2o1	2%	40*	0%	75*	-13%	0%
CCc1sc(C(=O)Nc2ccc(F)cc2C)cc1C	-9%	15*	-2%	74*	11%	3%
O=[N+]([O-])c1ccc(COn2nnc3ccccc32)cc1	0%	14*	0%	45	9%	-1%
CC(=O)Cc1nsc(NC(=O)c2ccc(-c3cccc(C(F)(F)F)c3)o2)n1	5%	-2	2%	-4	-5%	-5%
CCOc1ccc(/C=N/NC(=O)c2cc(-c3ccco3)nc3ccccc23)cc1	-3%	47*	2%	103*	8%	3%
SMILES	TbPYK inhibitor	CHX counter	FBPA Giardia inh	Shiga toxin inh	RE007 growth inh	LmPK inh
Cc1ccc(OCC(=O)NC(=S)Nc2ccccn2)c(Br)c1	4%	28*	x	83*	-19%	-24%
O=C(Nc1ccccc1-c1nnc(SCc2ccc(Cl)cc2Cl)o1)c1ccccc1	-6%	-3	0%	-13	8%	-7%
Cc1ccc2nc(CSc3nc(C)cc(C)c3C#N)[nH]c2c1	1%	46*	-5%	72	1%	-1%
Cc1ccccc1-c1cc2nc(Oc3ccc4c(c3)OCO4)n(C)c(=O)c2s1	-2%	x	x	x	-15%[18.4 µM]	x
CCN(CC)c1ccc(CNCc2cccs2)cc1	1%	20*	-16%	59	-3%	-1%
O=C(NCCCN1CCOCC1)c1sc2cc([N+](=O)[O-])ccc2c1Cl	u	10	2.5µM*	6	0%	-2%
Fc1ccc2c(c1)/C(=N/Nc1ccccn1)CCS2	0%	30*	-9%	58*	u	2%
CN(C)CCSc1nnc(-c2ccccc2)o1	1%	39*	-8%	57*	8%	2%
O=C(CCCc1cccs1)Nc1ccc2c(c1)OCO2	-2%	31*	-1%	89*	0%	7%
O=S1(=O)C2CC3CCC2(CN1Cc1cccc(F)c1)O3 (configuration not stated)	x	-3	9%	1	x	x
Cc1nnsc1C(=O)Nc1ccc(Cl)cc1Cl	9%	-1	6%	-12	-10%	-5%
Cc1ccc(C)c(NC(=O)c2ccc(CN3CC(=O)N4CCCCC4C3=O)cc2)c1 (configuration not stated)	-1%	x	x	x	x	x
O=C(NCCN1CCc2ccccc2C1)Nc1ccc([N+](=O)[O-])cc1	-2%	6	u	-11	-27%	12%
O/N=C\c1cnc(N2CCN(c3ccccc3)CC2)s1	0%	42*	10%	68*	3%	-2%
COc1ccc(N/N=C(\C#N)C(=N)N2CCCCC2)cc1	-1%	43*	-28%	68*	-7%	1%
O=C(NCc1ccco1)c1cc(-c2ccc(F)cc2)on1	1%	59*	16%	92*	5%	2%
CC(=O)c1ccc(NC(=O)CN2CCN(c3ncccn3)CC2)cc1	2%	3	-28%	-13	-1%	1%
O=C(Cc1coc2cc3c(cc12)CCC3)NC1CCCCCCC1	2%	12*	15%	2	-7%	-2%
Cc1cccc2nc3ccccc3nc12	-6%	17*	0%	46	u	5%
Cc1cc(C)cc(NC(=O)CCN2CCCC2)c1	-3%	-5	-3%	-11	-11%	4%
c1ccc(-c2nnc(SCc3cn4ccsc4n3)o2)cc1	-2%	30*	17%	93*	-29%	-2%
COc1ccc(C=Cc2ccc3ccccc3n2)c(OC)c1	-20%	x	x	x	u	x
CC1=NN(c2cccc(F)c2)C(=O)/C1=C/c1ccc(N(C)C)cc1	-1%	2	6%	-11	0%	-7%
COc1cc(/C=C2\SC(=Nc3ccccc3OC)NC2=O)ccc1O	-5%	16*	5%	-2	-2%	0%
Cc1ccc(NN=C2c3ccccc3-c3ccccc32)cc1	4%	48*	-14%	70*	3%	5%
CCc1ccc(C(=O)NNc2ccc(F)cc2)cc1	2%	14	5%	41*	132%	7%
